# M1 agonist – M1 muscarinic receptor agonists, primary screen, CHO-M1 cells, Fluo-4 calcium, agonist mode. B-score at 10 µM. Fluo-4 calcium fluorescence; hits give high values. 64,000 compounds, 3% hits. AID 626, 2007;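 active means fluorescence rise, raw or as B-score row- and column-corrected plate score, outside the 99.7% band of its plate's samples, either direction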
# Cav32 inh – Cav3.2 calcium influx blockers – cell-based, Fluo-4 calcium fluorescence, FDSS, MLSMR library, primary screen | B-score at 10 µM | 100,000 compounds, 4% hits | AID 449739, 2010 | Cav3.2-expressing cells; hits give low values | Voltage-dependent T-type calcium channel subunit alpha-1H (Homo sapiens), O95180;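 active means single-dose well whose peak fluorescence ratio is a statistical outlier from its plate by either plate-standardised score or position-corrected B-score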
# M1 antagonist – antagonists of rat M1 muscarinic receptor | Muscarinic acetylcholine receptor M1 (Rattus norvegicus), P08482 | CHO-M1 cells, Fluo-4 calcium, ACh EC80 antagonist mode; hits give low values | B-score at 10 µM | 64,000 compounds, 3.4% hits | AID 628, 2007;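 active means calcium fluorescence response, raw or row-and-column corrected B-score, differing from the plate sample mean either way at a set confidence level, mostly lower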
# PLAP activator – PLAP enzyme activators, biochemical, luminescence, HTS; Alkaline phosphatase, placental type (Homo sapiens), P05187; purified PLAP enzyme, luminescent substrate read-out; hits give high values; activation fold at 20 µM; 96,000 compounds, 1.2% hits; in the data active means activation fold above about 2
# Target sequence (P05187 whole entry, looked up): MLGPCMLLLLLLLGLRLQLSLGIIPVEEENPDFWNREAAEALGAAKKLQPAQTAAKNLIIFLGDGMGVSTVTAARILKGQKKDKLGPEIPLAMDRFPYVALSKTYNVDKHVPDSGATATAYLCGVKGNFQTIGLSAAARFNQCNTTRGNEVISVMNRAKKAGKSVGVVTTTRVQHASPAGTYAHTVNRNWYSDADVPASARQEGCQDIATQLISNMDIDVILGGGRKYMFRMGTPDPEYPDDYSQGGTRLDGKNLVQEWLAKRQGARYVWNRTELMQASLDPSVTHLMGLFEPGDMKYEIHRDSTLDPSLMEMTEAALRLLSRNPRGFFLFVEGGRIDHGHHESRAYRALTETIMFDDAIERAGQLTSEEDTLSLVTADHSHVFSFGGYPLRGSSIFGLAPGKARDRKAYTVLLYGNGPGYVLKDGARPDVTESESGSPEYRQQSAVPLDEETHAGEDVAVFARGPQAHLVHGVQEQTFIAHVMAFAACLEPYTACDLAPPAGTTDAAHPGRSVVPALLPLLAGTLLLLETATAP
# M1 ag confirm – rat M1 muscarinic receptor agonists, confirmation, CHO-M1 cells, Fluo-4 calcium, duplicate retest; 1,700 compounds, 19% hits; shares compounds with M1 agonist; Fluo-4 calcium fluorescence, agonist mode; actives lie on both sides; AID 1488, 2009; fluorescence change (max-min) at 10 µM;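 active means fluorescence change differs from the solvent-only DMSO control mean at a set confidence level in both duplicate runs; inconclusive means differs from solvent-only control mean in just one of two runs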;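 further: an EC20 dose of acetylcholine follows compound addition during the same imaging run; raw fluorescence intensity difference in instrument units with no normalization to controls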
# M4 ag counter – agonist activity at rat M4 receptor, confirmation, counter-screen for M1 allosteric modulator project, cell-based, agonist mode | shares compounds with M1 agonist | CHO M4/Gqi5 cells, Fluo-4 calcium fluorescence; actives lie on both sides | fluorescence change (max-min) at 10 µM | 1,700 compounds, 9% hits | AID 1741, 2009;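 active means fluorescence change differing from the plate's solvent-only control wells at 99.7% confidence in both duplicates, whether higher or lower; inconclusive means differs from solvent controls in only one of two duplicates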
# The depositor's hits bear a star; ? = inconclusive; . = no result given. Only some compounds are listed: those with a hit (about 7.6% of all), similar ones and a draw of the others.
SMILES,M1 agonist,Cav32 inh,M1 antagonist,PLAP activator,M1 ag confirm,M4 ag counter
O=C(NCC1CCCO1)c1ccccc1-c1nc(-c2ccccc2)no1 (stereo not drawn),2.37*,-0.526,0.101,1.4,-14.8,?
Cc1c(-n2cc(C(=O)c3cc(Br)ccc3O)cc(C#N)c2=O)c(=O)n(-c2ccccc2)n1C,.,-0.0386,.,1.2,.,.
COc1cc(OC)cc(-c2cc3nc(C)cc(N4CCN(C(=O)c5ccco5)CC4)n3n2)c1,.,.,.,1,.,.
COc1cccc(C2=CC(c3ccc(C)cc3)n3ncnc3N2)c1 (stereo not drawn),7.98*,-2.89,-1.05,1.3,165*,?
C=CCN1C(=O)C(O)(CC(=O)c2ccco2)c2cc(Br)ccc21 (stereo not drawn),.,1.27,.,.,.,.
CCn1c(=O)cc(SCC(=O)N2CCN(c3ccccn3)CC2)c2ccccc21,5.87*,.,-1.87,0.9,-29.5*,-38.1
Cc1cccc(C)c1NC(=O)CSCc1cccc(CSCC(=O)Nc2c(C)cccc2C)n1,.,0.261,.,0.8,.,.
C=CCOC(=O)N1CCN(c2cccc(C(F)(F)F)c2)CC1,-0.000701,-1.53,-0.305,1.5,.,.
O=C(C1CCN(Cc2cc(Cl)ccc2O)CC1)N1CCN(Cc2ccccc2)CC1,5.58*,.,0.175,1.4,?,-41.5
CCOC(=O)Cn1cnc2sc3c(c2c1=O)CCC3,-0.0202,-3.17,0.443,1.2,.,.
Cc1cccc(NS(=O)(=O)c2cc(C(=O)N3CCc4ccccc4C3)ccc2Cl)c1C,.,-1.93,.,1.4,.,.
O=C(NCCc1ccccc1)C1CCCN(C(=O)NC2CCCCC2)C1 (stereo not drawn),0.44,2.13,-0.245,0.9,.,.
Cc1ccc(S(=O)(=O)c2c(N)n(Cc3ccco3)c3nc4ccccc4nc23)cc1,11.9*,-4.21,0.0508,1.3,39.3,-10.5
Cc1ccc(C)c(N2CCN(C(=O)c3cc4ccccn4n3)CC2)c1,30.8*,-2.26,-0.769,1.2,55.3,9.96
COc1ccc(OC)c(S(=O)(=O)N2CCC(C(=O)Nc3cccc(C(F)(F)F)c3)CC2)c1,4.39*,-9.29*,-0.725,1.3,-12.1,-12.3
CCN(CC)c1ccc2c(C)c(CN3CCOCC3)c(=O)oc2c1,7.1*,0.596,-2.95*,1.6,43.1,-0.888
O=C(NCc1ccc(Cl)cc1)c1cc(-c2ccco2)on1,0.262,.,-0.343,1,.,.
Cn1c(N)c(C(=O)COC(=O)C2(c3ccc(Cl)cc3)CCCC2)c(=O)n(C)c1=O,.,-0.378,.,1.1,.,.
Cc1ccccc1Cn1ccc(NC(=O)c2cnn3c2NC(c2ccccc2)CC3C(F)(F)F)n1 (stereo not drawn),.,-2.31,.,1.7,.,.
O=c1c2ccccc2nc(SCc2cccc(F)c2)n1Cc1ccco1,-0.0347,-3.38,-0.244,1.2,.,.
O=C(Nc1ccccc1F)c1ccc(S(=O)(=O)NCC2CCCO2)cc1 (stereo not drawn),-0.431,-0.00872,-0.137,0.8,.,.
CCn1c(SCc2nc(-c3ccccc3)no2)nnc1-c1cccs1,.,-0.788,.,0.8,.,.
CCn1c(CSc2nccn2C)nc2cc(C(=O)O)ccc21,7.24*,-0.494,0.218,1.5,10.8,-37.7
O=C(O)CC1NC(=O)N(c2ccc(Cl)cc2)C1=O (stereo not drawn),-0.143,-1.93,0.487,1,.,.
CN(C)c1ccc(N/C=C/C(=O)c2ccccc2)cc1,2.54*,-2.67,-0.0646,1,?,-8.64
SMILES,M1 agonist,Cav32 inh,M1 antagonist,PLAP activator,M1 ag confirm,M4 ag counter
COc1ccc(/C=C/C(=O)Oc2cccc(/C=N/NC(=O)COc3c(C)cccc3C)c2)cc1,.,-0.317,.,1,.,.
ONC(=Nc1ccc(Cl)cc1)c1ccccc1,.,.,.,0.8,.,.
O=S(=O)(c1ccc(Oc2ncnc3scc(-c4ccccc4)c23)cc1)N1CCOCC1,7*,-2.93,-0.443,1.7,?,?
CN(C)c1ccc(N=Cc2nc(-c3ccccc3)oc2O)cc1,20.6*,.,0.0741,1.1,147*,61.3
NC(=O)CSc1nc2scc(-c3ccco3)c2c(=O)n1-c1ccccc1,4.31*,0.449,-1.45,1.2,?,-55.4
CC(=O)N1CCN(c2ccccc2NC(=O)COc2cc(C)ccc2C(C)C)CC1,4.27*,-5.74*,-0.87,1.7,-26.1*,-55.7
Cn1c(=O)c2c(SCC(=O)c3ccccc3)nc(C3CC3)nc2n(C)c1=O,2.72*,-0.278,-0.996,0.9,-13.4,-44.4
Cc1cc(C)n(C(=O)c2cc3c(s2)CCCC3)n1,.,-0.0441,.,1.2,.,.
CCOC(=O)C1CCCN(C/C(O)=C(\C#N)c2nc(-c3ccc(Cl)cc3)cs2)C1 (stereo not drawn),21.2*,-0.884,0.136,1.5,?,-29.2
CCOC(=O)N1CCC(NC(=O)C2CCCN(Cc3nc(-c4cccc(Cl)c4)oc3C)C2)CC1 (stereo not drawn),10*,-2.7,-4.35*,1.5,-5.44,-56.5
Cc1nn(-c2ccccc2)c(C)c1C(=O)OC/C(O)=C(\C#N)c1nc2ccccc2[nH]1,2.89*,.,0.645,1.7,-20.5*,-52.9
Cc1nn(C)c(C)c1CN(C)C(=O)c1cnn2c1NC(c1ccccc1)CC2C(F)(F)F (stereo not drawn),-3.3*,0.522,-0.624,1.5,-26*,?
COc1cccc(-n2c(C)nc3c(cnn3-c3ccc(C)cc3)c2=O)c1,0.286,-0.0672,-0.128,0.9,.,.
Cc1ccc(S(=O)(=O)c2cccc(S(=O)(=O)N3CCCC3)c2)cc1S(=O)(=O)N1CCCC1,4.18*,-0.296,-6.43*,1.5,-12.6,?
O=C1CC(c2ccco2)CC(O)=C1C=NCCN1CCNCC1 (stereo not drawn),-0.929,0.428,-0.702,1.2,.,.
Cc1ccc(-c2nnc(N3CCN(c4ccccn4)CC3)c3ccccc23)cc1,1.97*,.,-3.49*,0.9,?,-52.5
COc1ccc(-c2nc(CN3CCCC(C(=O)NC4CCCC4)C3)c(C)o2)cc1 (stereo not drawn),.,0.243,.,1.7,.,.
O=C(NCCc1ccccc1)c1cccs1,.,0.308,.,0.7,.,.
Cc1cc(C)c(S(=O)(=O)N2CCOC2CNC(=O)C(=O)NCc2cccnc2)c(C)c1 (stereo not drawn),.,0.585,.,.,.,.
COc1cc2[nH]c(=O)n(CCCCCC(=O)N3CCN(c4ccccn4)CC3)c(=O)c2cc1OC,7.24*,0.432,0.376,1.8,-10.3,-41.9
COC(=O)C(NC(=O)Nc1ccccc1OC)C(C)C (stereo not drawn),.,0.263,.,0.8,.,.
C=CCNc1ncnc2c1[nH]c1ccc(C)cc12,4.24*,1.11,-0.467,0.9,17.9,-21.7
CCN=C1SC(C(=O)Nc2cccc(C)c2)CC(=O)N1CC (stereo not drawn),.,-0.685,.,1,.,.

# Assay outcomes deposited in PubChem by several laboratories.
